Several values for one entry are separate records, joined by “and”; a condition that tells them apart may be missing. Equal entries are not always repeated. Records with an inconclusive call do not appear. Unmarked numbers belong to inactive results. Activity calls are given as the source filed them. Calls come from the whole dose curve; as a rule, active = well fitted inhibition curve with a large enough effect; inconclusive = small, poorly fitted or top-dose-only effect; inactive = flat fitted curve, though single readings scatter.
Biological target: 15-hydroxyprostaglandin dehydrogenase [NAD(+)] (Homo sapiens) (UniProt P15428)
Assay: Extended Characterization of HPGD Inhibitors: Activity in Primary Assay (HPGD)
Settings: recombinant HPGD, NADH fluorescence, PGE2 substrate; series mostly up to 57.1 µM; activity, negative = inhibition: at the top concentration
In short: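 Enzyme (20 nM final) preincubated 15 min at room temperature with compounds across several concentrations (qHTS); reaction started with NAD+ and PGE2 (1 mM and 30 uM in substrate solution). NADH fluorescence (ex 340/em 450) read kinetically, last-minus-first normalized to controls.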

15-hydroxyprostaglandin dehydrogenase [NAD(+)] (Homo sapiens), sequence (P15428 whole entry, looked up): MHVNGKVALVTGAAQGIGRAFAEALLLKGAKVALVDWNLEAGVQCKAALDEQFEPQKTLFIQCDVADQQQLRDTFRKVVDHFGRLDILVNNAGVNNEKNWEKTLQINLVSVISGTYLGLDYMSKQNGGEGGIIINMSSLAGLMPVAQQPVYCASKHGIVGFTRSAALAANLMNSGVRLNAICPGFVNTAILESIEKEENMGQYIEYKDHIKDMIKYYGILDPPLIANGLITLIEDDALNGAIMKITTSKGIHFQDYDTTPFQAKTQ

SMILES	activity, negative = inhibition [%]	Potency
CC(C)(C)c1ccc(CSc2nc3ncc(Br)cc3[nH]2)cc1	-15.2	–
N#Cc1ccc(CSc2nc3ncc(Br)cc3[nH]2)cc1	–	482 nM (active)
Brc1cnc2nc(SCc3cccnc3)[nH]c2c1	–	1360 nM (active)
FC(F)(F)c1ccc(-c2nc(-c3nnc4n3CCCCC4)c(C(F)(F)F)o2)cc1	-16	–
COc1ccccc1-n1cnc2cc(C(=O)N3CCCCC3)ccc21	–	27.1 nM (active)
Cc1cc(-c2nnc3n2CCCCC3)c(C)n1-c1ccc([N+](=O)[O-])cc1	–	108 nM (active)
Cc1cc(-c2nnc3n2CCC3)c(C)n1-c1ccccc1	–	3040 nM (active)
Cc1cc(-c2nnc3n2CCCCC3)c(C)n1-c1ccc(F)cc1	–	121 nM (active)
Cc1cc(-c2nnc3n2CCCCC3)c(C)n1-c1cccc(C#N)c1	–	76.4 nM (active)
Cc1cccc(-n2cnc3cc(C(=O)NC4CCCC4)ccc32)c1	–	961 nM (active)
Brc1cnc2nc(SCc3ccncc3)[nH]c2c1	–	1520 nM (active)
Clc1cccc(CSc2nc3ncc(Br)cc3[nH]2)c1	–	242 nM (active)
c1ccc(-n2ccc(-c3nnc4n3CCCCC4)c2)cc1	–	607 nM (active)
CCCCNC(=O)c1ccc2c(c1)ncn2-c1cccc(C)c1	–	1360 nM (active)
Cc1cc(-c2nnc3n2CCCCC3)c(C)n1-c1cccc(Cl)c1	–	34.1 nM (active)
c1ccc(-n2cc(-c3nnc4n3CCCCC4)cn2)cc1	–	3830 nM (active)
Cc1ccccc1CSc1nc2ncc(Br)cc2[nH]1	–	76.4 nM (active)
Cc1cccc(-n2cnc3cc(C(=O)N4CCCC4)ccc32)c1	–	383 nM (active)
Cc1cccc(-n2cnc3cc(C(=O)N4CCOCC4)ccc32)c1	–	3040 nM (active)
CCCCn1cnc2cc(C(=O)N3CCCCC3)ccc21	–	68.1 nM (active)
CC(C)(C)n1cnc2cc(C(=O)N3CCCCC3)ccc21	–	34.1 nM (active)
Cc1cccc(-n2cnc3cc(C(=O)N4CCCC(c5ccccc5)C4)ccc32)c1 (stereo not given)	–	429 nM (active)
Cc1cccc(-n2cnc3cc(C(=O)N4CC(C)CC(C)C4)ccc32)c1 (stereo not given)	–	271 nM (active)
COc1ccc(-n2cnc3cc(C(=O)N4CCCCC4)ccc32)cc1	–	19.2 nM (active)
Cc1cccc(-n2cnc3cc(C(=O)N4CCC(C(F)(F)F)CC4)ccc32)c1	–	1520 nM (active)
Cc1cc(-c2nnc3n2CCCCC3)c(C)n1-c1cccc2ccccc12	–	54.1 nM (active) and 108 nM (active)
Brc1cnc2nc(SCc3ccccn3)[nH]c2c1	–	3410 nM (active)
Cc1cc(-c2nnc3n2CCCCC3)c(C)n1-c1ccncc1	–	383 nM (active)
Cc1cccc(-n2cnc3cc(C(=O)N4CCCC(C)(C)C4)ccc32)c1	–	68.1 nM (active)
Cc1cc(-c2nnc3n2CCCCC3)c(C)n1-c1ccccc1	–	121 nM (active) and 54.1 nM (active) and 68.1 nM (active)
